Bioassay records: PubChem, National Center for Advancing Translational Sciences (NCATS)
A selection: hits, their analogues and other compounds. The true share with any hit is near 3.7%.
Tau FP inhib: qHTS for Inhibitors of Tau Fibril Formation, Fluorescence Polarization; Microtubule-associated protein tau (Homo sapiens), P10636; K18 P301L tau heparin fibrillization, Alexa594 FP, 6 h; Potency, µM (highest dose often 57.7 µM), most hits filed as inhibitors; 280,000 tested, 0.39% active; AID 1468, 2008; note: nearly all actives have a fitted effect of over 55% in size
Target sequence (P10636 561-689 P618L limits assumed): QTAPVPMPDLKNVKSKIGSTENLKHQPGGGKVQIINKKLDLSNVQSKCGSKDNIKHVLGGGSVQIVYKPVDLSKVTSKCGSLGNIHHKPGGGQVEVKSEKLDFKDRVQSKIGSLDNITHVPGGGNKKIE
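Heparin (20 uM) drove fibril formation of recombinant tau K18 P301L, 15 uM unlabeled with 0.24 uM Alexa 594 label, for 6 hr at 37 C in 100 mM sodium acetate pH 7. Fluorescence polarization (555/632 nm) read 1 hr after 30 uM ThT.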
Tau fluor cs: Counterscreen qHTS for Inhibitors of Tau Fibril Formation, Fluorescence Polarization. tau K18 P301L Alexa594 fluorescence, heparin fibrillization. Potency, µM (doses to about 57.7 µM). 280,000 tested, 0.93% active; note: nearly all actives have a fitted effect of over 55% in size
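Human tau K18 P301L (15 uM unlabeled, 0.24 uM Alexa 594-labeled) in 100 mM sodium acetate pH 7 with 20 uM heparin, 6 hr at 37 C. ThT 30 uM added, 1 hr ambient; Alexa 594 FP and total fluorescence read at 555/632 nm.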
Tau fibril ThT: qHTS for Inhibitors of Tau Fibril Formation, Thioflavin T Binding. recombinant tau K18 P301L, heparin-induced fibrillization, ThT fluorescence. Potency, µM (titrated, usually from 57.4 µM), hits mostly inhibitors. Microtubule-associated protein tau (Homo sapiens), P10636. 270,000 tested, 2.1% active. AID 1460, 2008; note: nearly all actives have a fitted effect of over 55% in size
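Fibril formation assay: tau K18 P301L at 15 uM with trace Alexa 594 label, heparin inducer 20 uM, pH 7 sodium acetate buffer, 37 C for 6 hr; endpoint ThT signal.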
HTT ATP protect: qHTS Multiplex Assay to Identify Dual Action Probes in a Cell Model of Huntington: Cytoprotection (ATP) | 230,000 tested, 0.14% active | PC12 HTT-Q103 induced, cytoprotection, ATP luminescence, 40 h | Potency, µM (series often up to 56.4 µM), hits mostly activators | AID 1471, 2008; note: nearly all actives have a fitted effect of over 45% in size
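ATP quantification (ATPlite) reports survival of PC12 cells in which tebufenozide, 100 nM final, switches on Htt exon 1 with 103 glutamines linked to GFP; compounds are titrated.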
HTT aggregate: qHTS Multiplex Assay to Identify Dual Action Probes in a Cell Model of Huntington: Aggregate Formation (GFP) | Potency, µM (doses to about 46.1 µM), usual class: inhibitors | PC12 HttQ103-GFP aggregates, Acumen cytometry, 40 h | 220,000 tested, 1.1% active; note: nearly all actives have a fitted effect of over 60% in size
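Aggregate formation scored by laser-scanning cytometer (488 excitation, 500–530 emission) in lysed PC12 cells expressing Q103-GFP after 100 nM tebufenozide induction; library tested in dose series, with ATPLite reagent added in the multiplex.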
Large screens that a line does not name were inactive; [ ] = dose if it differs, or a comment. Calls come from the whole dose curve; as a rule, active = well fitted curve in the direction sought with a large enough effect; inconclusive = small, poorly fitted or top-dose-only effect, or another doubt; inactive = no such curve, though single readings can be large; an effect the other way counts as inactive or inconclusive.

C#CCOc1ccc(C2C(C(=O)OC)=C(C)NC3=C2C(=O)c2ccccc23)cc1OCC (stereo unspecified)	Tau fluor cs 11µM[quencher], Tau fibril ThT inconclusive (no result: HTT ATP protect, HTT aggregate)
C[C@@H]1CC[C@H]2C(=O)O[C@H](CN=[N+]=[N-])CN2[C@@H]1c1ccc(Br)cc1	none (no result: HTT aggregate)
O=C(c1ccc(S(=O)(=O)Cc2cc(F)ccc2F)c([N+](=O)[O-])c1)N1CCCCC1	HTT aggregate 13µM
Cc1cc(C)c(Nc2cc(S(=O)(=O)O)c(N)c3c2C(=O)c2ccccc2C3=O)c(C)c1	Tau FP inhib 20µM, Tau fluor cs 7.08µM[quencher], Tau fibril ThT 7.94µM
O=C(/C(=C/O)N=Nc1ccc(Cl)cc1)c1ccncc1	Tau fibril ThT 20µM, HTT aggregate inconclusive
O=C(O)CC/C=C\CC[C@H]1[C@@H](N2CCCCC2)[C@@H](O)C[C@@H]1OCc1ccc(-c2ccccc2)cc1	none (no result: HTT aggregate)
NS(=O)(=O)c1ccc(Nc2nc(-c3ccc(F)cc3)cs2)cc1	Tau fluor cs 15.8µM[quencher], Tau fibril ThT inconclusive
COC(=O)[C@@H](O)CC[C@@H](C)Cc1c(OC)c(OC)c(C)c(OC)c1OC	none (no result: HTT aggregate)
O=C(O)c1ccc(Cl)c2c1C1C=CCC1C(c1ccccn1)N2 (stereo unspecified)	Tau FP inhib inconclusive, Tau fluor cs 14µM[quencher], Tau fibril ThT 14µM
Nc1ncnc2c1ncn2[C@H]1O[C@@H](C(=O)OCCO)[C@@H](O)[C@H]1O	none (no result: Tau FP inhib, Tau fluor cs, Tau fibril ThT, HTT aggregate)
COc1ccc(C(=O)NC(c2ccc(Cl)cc2)c2cc(Cl)c3cccnc3c2O)cc1 (stereo unspecified)	none (no result: HTT ATP protect, HTT aggregate)
CC(C)=NNc1nc(-c2ccc([N+](=O)[O-])cc2)cs1	Tau fibril ThT 8.9µM
C=C(CO)C1Cc2c(ccc3c2OC2COc4cc(OC)c(OC)cc4C2C3=O)O1 (stereo unspecified)	Tau fibril ThT inconclusive (no result: HTT aggregate)
COc1ccc(N2C(S)=C(C#N)C(=O)NC2c2ccc(OC)c(OC)c2)cc1 (stereo unspecified)	Tau FP inhib inconclusive, Tau fibril ThT 28µM
O=C(Nc1ccccc1)N1CC=C(c2ccccc2)CC1	none
Cc1ccc(C(=O)Cn2c3c(sc2=N)CCCC3)cc1	Tau fibril ThT inconclusive (no result: HTT aggregate)
COc1ccc(C(=O)OC(C(=O)c2ccc(C)cc2)c2ccccc2)cc1 (stereo unspecified)	none
S=c1[nH]nc(-c2ccco2)n1/N=C/C(Cl)=C/c1ccccc1	Tau FP inhib inconclusive, Tau fluor cs inconclusive, Tau fibril ThT 14µM
CCOc1ccc(NC(=O)c2cc(S(=O)(=O)N3CCc4ccccc43)ccc2F)cc1	Tau fluor cs inconclusive (no result: HTT ATP protect, HTT aggregate)
O=C(CN1CCCCC1)Nc1nnc(-c2ccccc2)s1	none
CC(C)c1ccc(C2CC(=O)N3CN(Cc4ccco4)CSC3=C2C#N)cc1 (stereo unspecified)	Tau FP inhib inconclusive, Tau fibril ThT 22µM
Clc1ccc(-c2noc3ncnc(NCCc4ccccc4)c23)cc1	none (no result: HTT ATP protect, HTT aggregate)
O=C1/C(=C/c2cccc([N+](=O)[O-])c2)CCc2ccccc21	Tau fluor cs inconclusive, Tau fibril ThT 25µM, HTT ATP protect inconclusive
O=C(O)Cc1[nH]cnc1C(=O)O	none (no result: Tau FP inhib, Tau fluor cs, Tau fibril ThT, HTT aggregate)
CC(=O)Nc1nc(-c2ccc([N+](=O)[O-])cc2)cs1	none
CCn1c(C)c(C(C)=O)c(N2CCN(c3ccc(OC)cc3)CC2)nc1=S	Tau FP inhib inconclusive, Tau fibril ThT 28µM (no result: HTT ATP protect)
CC(=O)OC[C@@H]1O[C@H](CCO/N=C(\C)CCN2CCc3nc(-c4ccccc4)c(-c4ccccc4)cc3C2)C=C[C@@H]1OC(C)=O	none (no result: HTT aggregate)
COc1cccc(C2=NCCc3cc4c(cc32)OCO4)c1OC	none (no result: HTT ATP protect)
COc1ccc(C2CC(=O)N3CN(Cc4ccco4)CSC3=C2C#N)cc1 (stereo unspecified)	Tau FP inhib inconclusive, Tau fibril ThT 25µM
Cc1ccccc1NC(=O)/C=C/c1ccc([N+](=O)[O-])s1	Tau FP inhib inconclusive, Tau fluor cs inconclusive, Tau fibril ThT 13µM, HTT aggregate inconclusive (no result: HTT ATP protect)
CCOC(=O)c1c(NC(=O)Nc2ccc(Cl)cc2)sc(C)c1C	none
COc1ccc(C(=O)/C=C/c2ccc(O)cc2)c(O)c1CC=C(C)C	Tau FP inhib inconclusive, Tau fluor cs 15.8µM[quencher], Tau fibril ThT 25.1µM (no result: HTT ATP protect)
CC(CNc1nc2ccccc2c2nc(-c3ccccc3)nn12)c1ccccc1 (stereo unspecified)	none (no result: HTT ATP protect, HTT aggregate)
CC(=O)OC1CC(OC(C)=O)[C@]2(C)C(CC(O)[C@]3(C)C2CC[C@@]2(C)C(c4ccoc4)OC(=O)C4O[C@]432)C1(C)C (stereo partly specified)	none (no result: HTT aggregate)
O=C1C(N2CCOCC2)=C(n2nnc3ccccc32)C(=O)c2ccccc21	Tau FP inhib inconclusive, Tau fluor cs inconclusive, Tau fibril ThT 12.6µM, HTT aggregate inconclusive
O=Cc1[nH]c2ccccc2c1N(C(=O)CCl)c1ccc([N+](=O)[O-])cc1	Tau FP inhib inconclusive, Tau fluor cs inconclusive, Tau fibril ThT 16µM
O=C(NC(c1ccccc1)c1cc(Cl)c2cccnc2c1O)c1cccnc1 (stereo unspecified)	HTT aggregate 4µM
Cc1cc(/C([O-])=C(/C(=S)Nc2ccc(F)cc2)[n+]2ccccc2)c(C)n1-c1ccc(F)cc1	Tau fluor cs inconclusive, Tau fibril ThT 28µM
N#C/C(=C\c1cc2ccccc2nc1N1CCOCC1)C(=O)Nc1ccc(N2CCOCC2)cc1	Tau fluor cs inconclusive, Tau fibril ThT 14.1µM
COc1cccc(/C=N/NC(=O)c2cc(-c3cccn3C)n[nH]2)c1O	Tau fibril ThT inconclusive, HTT aggregate 1.8µM
O=C(O)CCCN1C(=O)/C(=C/c2cn(-c3ccccc3)nc2-c2cccs2)SC1=S	Tau FP inhib inconclusive, Tau fibril ThT 16µM, HTT aggregate inconclusive
CC(=O)c1cc(C)oc1C	none (no result: Tau FP inhib, Tau fluor cs, Tau fibril ThT, HTT aggregate)
